Sampled rows, rich in hits. Any-hit rate of the full collection: about 14%.
Pf growth 96h – P. falciparum growth inhibition at 96 hour, primary screen for plastid delayed-death inhibitors; AID 504834; P. falciparum luciferase reporter growth, 96 h; actives 6.9% (n = 320,000); Potency, µM (top dose mostly 28.7 µM), without a hit: at the top dose activity change, negative = inhibition, usual class: inhibitors; further: potency means the concentration at half of the fitted maximal effect
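Delayed-death screen, second-generation endpoint: infected erythrocytes, 2% hematocrit, 0.05% parasitemia final; 96 hours at 37 C, 5% CO2; luciferase detection reagent; luminescence decrease equals reduced growth.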
HCMV antiviral – blocks human cytomegalovirus replication; activity change, negative = inhibition, % at 57.5 µM; HFF cells, HCMV-luciferase reporter, 72 h; active compounds read low; actives 4.5% (n = 410,000); in the data active means activity change below about -60%; inconclusive means no clear call, values can overlap the other calls; inactive means above about -39%
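Luciferase read-out from HCMV-luciferase-infected HFFs (MOI 1 PFU/cell) 72 h post infection at 37C; compounds added after 16 h cell attachment; activity normalized between buffer-only basal and Salinomycin (10uM) inhibitor controls.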
Pf growth 48h – inhibits P. falciparum growth in the first generation, 48 h; Potency, µM (titrated, usually from 28.7 µM), for inactives: at the top dose activity change, negative = inhibition, actives largely listed as inhibitors; actives 5.9% (n = 310,000); P. falciparum luciferase growth in erythrocytes, 48 h; further: potency means the concentration at half of the fitted maximal effect
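Read-out is firefly luciferase luminescence from an integrated reporter in P. falciparum, so falling signal marks reduced parasite growth. Infected erythrocytes were at 2% hematocrit and 0.1% parasitemia (final) in Albumax-supplemented RPMI 1640.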
FBPA Giardia inh – inhibitors of Giardia lamblia fructose-1,6-bisphosphate aldolase; actives 0.71% (n = 290,000); AID 2451; A8B2U2; purified Giardia FBPA; Potency, µM (series often up to 59.6 µM), without a hit: at the highest dose activity, negative = inhibition, hits mostly inhibitors; further: potency means the concentration at half of the fitted maximal effect; nearly all actives have a fitted effect of over 55% in size
Target sequence (A8B2U2 whole entry, looked up): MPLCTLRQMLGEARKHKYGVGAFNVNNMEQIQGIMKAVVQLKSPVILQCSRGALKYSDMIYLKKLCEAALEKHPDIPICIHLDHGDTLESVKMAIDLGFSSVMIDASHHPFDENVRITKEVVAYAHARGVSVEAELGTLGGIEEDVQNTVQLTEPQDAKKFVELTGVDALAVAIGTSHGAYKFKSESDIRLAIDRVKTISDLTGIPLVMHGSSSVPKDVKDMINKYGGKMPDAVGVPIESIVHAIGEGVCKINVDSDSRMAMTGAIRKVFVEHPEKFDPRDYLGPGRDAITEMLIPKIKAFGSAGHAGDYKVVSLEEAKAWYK
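Giardia FBPA (40 nM reagent) was preincubated 10 min at RT with compound (up to 57.5 uM final), then substrate plus GAPDH/TPI/NAD/arsenate coupling system with diaphorase/resazurin was added; resorufin fluorescence (525/598 nm) was read after 20 min.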
Sm TGR block – inhibitors of Schistosoma mansoni thioredoxin glutathione reductase; purified TGR, DTNB reduction, TNB absorbance 405 nm; Q962Y6; Potency, µM (doses to about 114 µM), without a hit: top-dose activity change, negative = inhibition, actives largely listed as inhibitors; actives 3% (n = 360,000); further: potency means the concentration at half of the fitted maximal effect; nearly all actives have a fitted effect of over 60% in size
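TGR 20 nM + NADPH 100 uM (dispensed conc.), cpd preinc 15 min RT; start with NADPH (500 uM addition) then DTNB (15 mM addition). Kinetic TNB absorbance, 405 nm filter. Four-parameter Hill fit across titration.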
Starred values were filed as active, the others as inactive; i = inactive; ? = inconclusive; . = not tested or not shown; [ ] = dose if it differs, or a comment. Unless noted, the call rests on the fitted dose curve; in most records, active means well fitted curve in the direction sought with a large enough effect; inconclusive means small, poorly fitted or top-dose-only effect, or another doubt; inactive means no such curve, though single readings can be large; an effect the other way counts as inactive or inconclusive. On the % scale 0 is the no-effect control and ±100 the full control effect.

SMILES	Pf growth 96h	HCMV antiviral	Pf growth 48h	FBPA Giardia inh	Sm TGR block
COc1ccc(Oc2ncc3nc(-c4cccs4)c(=O)n(CCC#N)c3n2)cc1	.	.	.	-18%	.
O=c1c2sc3nc(N4CCOCC4)c4c(c3c2ncn1CCc1ccccc1)CCCC4	?	-33	?	-1%	13%
Cc1ccc(NC(=O)c2ccc(CSc3ccccn3)cc2)c(O)c1	3.7µM*	-14	1.5µM*	-13%	-18%
CCN(CC(=O)NCc1ccc(F)cc1)C(=O)C1CCN(S(=O)(=O)c2ccc(C(C)C)cc2)CC1	?	-19	?	.	0%
COc1ccc(CCC(=O)Nc2cccc(S(=O)(=O)N3CCCCCC3)c2)cc1OC	?	-18	10µM*	.	41%
Cc1nn(C)cc1C1C2=C(CC(C)(C)CC2=O)N(c2ccccc2)C2=C1C(=O)CC(C)(C)C2	3.7µM*	-34	.	-6%	-1%
O=C(c1ccc2c(c1)OCO2)[C@@H]1[C@@H]2C(=O)N(C3CCCCC3)C(=O)[C@@H]2C2c3ccccc3C=CN21 (some centres undefined)	4.7µM*	-18	6.6µM*	?	0%
Cc1ccc2c(c1)-c1c(c(C(=O)NCCc3ccccc3)nn1C)CS2	.	-35	.	.	2%
CC(C)c1ccc(OCCCN2CCC(C(O)(c3ccccc3)c3ccccc3)CC2)cc1	.	-99*	.	.	.
COc1ccc(C)cc1S(=O)(=O)N1CCN(C(=O)c2ncoc2-c2ccccc2F)CC1	69%	-14	13%	3%	0%
Cc1ccc2nc(-c3ccccc3)cc(C(=O)Nc3cccnc3)c2c1	1.7µM*	-24	2.1µM*	.	3%
CC(=O)C1=C(C)NC(SCC(=O)Nc2nccs2)=C(C#N)C1c1ccccc1Cl (centres undefined)	?	?	?	1%	-13%
Cc1ccc(NC(=O)c2sc3nc4n(c(=O)c3c2C)CCCCC4)c(Br)c1	.	9	.	.	-5%
COC(=O)[C@@]12CCCN1[C@H](c1ccc(-c3ccccc3)cc1)[C@@H]1C(=O)N(C)C(=O)[C@@H]12	?	-19	7.4µM*	.	-19%
COC(=O)[C@@H](Cc1c[nH]c2ccccc12)NC(=O)c1ccc2c(c1)OCO2	i	-105*	268%	3%	-23%
COc1ccc(C(=O)/C=C/C(=O)N(Cc2ccc3c(c2)OCO3)C(C(=O)NC2CCCCC2)c2ccncc2)c(O)c1 (centres undefined)	15%	?	5.2µM*	1%	-5%
O=C1C2C(c3ccccc3)C=CC(c3ccccc3)C2C(=O)N1c1ccccn1 (centres undefined)	1.3µM*	6	33%	-4%	-8%
CC(NC(=O)C1CCN(Cc2ccc(Oc3ccccc3)cc2)CC1)c1cccc2ccccc12 (centres undefined)	.	-37	.	.	.
CCOc1ccc(/C=C2/SC(=S)N(CCC(=O)Nc3ccc(C(=O)O)cc3)C2=O)cc1	0%	6	43%	-5%	4%
CCOC(=O)c1ccc(N2C(=O)CC(N3CCN(Cc4ccccc4)CC3)C2=O)cc1 (centres undefined)	.	-17	-7%	7%	-32%
CCNc1nc(SCC(N)=O)nc2sc3c(c12)CCN(C)C3	1µM*	-2	?	?	-33%
COc1ccc(CNC(=O)COc2ccc(C(=O)c3ccc(F)cc3)cc2)cc1	6%	-20	1%	-2%	-1%
CC(C)C[C@H]1CN=C(Nc2ccccc2)N1CC1CCC(C(C)(C)C)CC1 (some centres undefined)	7.4µM*	.	8.3µM*	.	-3%
Cc1cc2nccc(-c3ccc(OCCCF)cc3)n2n1	20%	-61*	16%	11%	1%
Cc1ccc(CNC(=O)C2CCN(S(=O)(=O)c3c(C)noc3/C=C/c3c(C)cc(C)cc3C)CC2)cc1	.	44	.	.	2%
SMILES	Pf growth 96h	HCMV antiviral	Pf growth 48h	FBPA Giardia inh	Sm TGR block
O=C(CNC(=O)c1ccccc1F)N/N=C\C=C\c1ccccc1	-29%	-13	17%	.	22µM*
CCc1nonc1NC(=O)c1oc2cc(Br)ccc2c1C	?	2	9.3µM*	.	2%
CCSC1=C(C#N)C(c2cccs2)C(C(=O)OC)=C(C)N1 (centres undefined)	-39%	41	.	0%	-4%[11.4 µM]
CCOC(=O)[C@]12CCC=C1N(CCC1=CCCCC1)C(=O)[C@H](CC(=O)N1CCCC1)C2	.	-3	.	.	.
COc1cc(OC)c(NS(=O)(=O)c2cc(Br)cnc2N)cc1Cl	32%	-20	?	-12%	0%
Cc1nc2scc(-c3ccc(C(C)(C)C)cc3)c2c(=O)n1N	-8%	-78*	17%	-11%	-3%
CC(C)n1nnnc1C1c2ccccc2C(=O)N1C1CC1 (centres undefined)	.	-2	.	.	.
CCc1ccc(C(C)(O)C(CN2CCOCC2)c2ccccc2)cc1 (centres undefined)	203%	-38	?	-21%	0%
CCc1ccc(C2N=C(N)Nc3nc4ccccc4n32)cc1 (centres undefined)	.	-67*	.	.	1%
CC(=O)Nc1ccc(-c2cc(-c3ccc(NC(C)=O)cc3)nc(-c3ccccc3)n2)cc1	?	?	7%	1%	0%
COc1ccc(NC(=O)CSCC(=O)Nc2cc(Cl)ccc2N2CCCC2)cc1	4%	0	-21%	.	-14%
Brc1ccc2c(c1)c1cc(Br)ccc1n2CC1CO1 (centres undefined)	.	.	.	4%	.
CCCCCCN1C[C@@H](O)[C@H](n2cc(COC(=O)c3ccccc3)nn2)C[C@@H]1c1ccc(C)cc1	.	6	.	.	.
CCC(C)(C(=O)NC1CCCC1)N(Cc1cccs1)C(=O)c1ccccn1 (centres undefined)	2.9µM*	2	9%	1%	2%
COc1ccc(/C(O)=C2/C(=O)C(=O)N(CCN3CCOCC3)C2c2ccccn2)cc1 (centres undefined)	?	6	40%	?	22µM*
Cc1cc(S(=O)(=O)N2CCN(c3ccc(F)cc3)CC2)ccc1-n1cnnn1	-18%	-11	-1%	14%	15%
CSC1=NC(C)(C)C=C(/C=C/c2ccc(Cl)cc2)N1	?	-74*	-24%	-4%	5µM*
O=C1CCCC2=C1C(c1ccc(O)cc1)c1c(ccc3ccccc13)N2 (centres undefined)	?	-5	?	4%	25µM*
CCOc1cc2c(cc1OCC)-n1cccc1C(c1ccc(C(C)C)cc1)NC2 (centres undefined)	?	-68*	8.3µM*	-17%	15%
COc1ccc(Nc2ncc(C(=O)N3CCC4(CC3)OCCO4)c3ccccc23)cc1	49%	-76*	-4%	-16%	-16%
CN(C(=S)NC(=O)/C=C/c1ccc(F)cc1)C1CCCCC1	?	-76*	?	4%	-9%
Cc1ccc(C(=O)OCCc2sc[n+](Cc3ccccc3)c2C)cc1	1µM*	-40	1.5µM*	5%	-14%
C[C@@H]1CCCCO[C@H](CN(C)S(=O)(=O)c2ccccc2)[C@@H](C)CN([C@H](C)CO)C(=O)c2cc(NC(=O)Cc3ccccc3)ccc2O1	.	-9	.	.	.
CCOC(=O)CSc1ncnc2c1cnn2-c1ccc(C)cc1	13µM*	-3	28%	0%	-1%
C=CCN=C1NC(c2ccccc2)C(C(=O)OC)=C(C)N1C (centres undefined)	.	5	.	.	.
CCC(C(=O)Nc1ccc2c(c1)OCCO2)n1c(=O)[nH]c2ccccc2c1=O (centres undefined)	114%	-73*	57%	3%	0%
Fc1ccccc1NC(=S)Nc1cccc2cnccc12	36%	37	-20%	?	40µM*

High-throughput results from PubChem BioAssay.
